Laboratory results taken from PubChem BioAssay (EPA / NIEHS).
Where “and” joins values, the source holds several entries; their conditions need not be identical. Identical values can stand only once. Some compounds were tested as several samples or in several runs, with calls that do not always agree. Calls of active or inactive are those of the source. The calls were made as follows: active = hit-call score of the fitted dose curve at least 0.9, where 1 is the maximum; inactive = score below 0.9.

Legend:
[1] = target: Nuclear respiratory factor 1 (Homo sapiens) (UniProt Q16656); assay: ATG_NRF1_CIS: Attagene CIS-FACTORIAL HepG2 Assay for human Nuclear Respiratory Factor 1 (NRF1) Orphan Gene (AID 2282987); settings: HepG2 NRF1 cis-element reporter, Attagene multiplex; actives raise or lower the signal
Method in brief: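 HepG2 cells transiently transfected with multiple cis-regulated reporter units, exposed 24 h. Reporter mRNAs measured by RT-PCR, fluorescent labelling, HpaI digestion and capillary electrophoresis; bidirectional fitting against DMSO.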

[2] = ATG_NFI_CIS: Attagene CIS-FACTORIAL HepG2 Assay for human Nuclear Factor I (NFI) (AID 2282989); settings: HepG2 cis-regulatory reporter, NFI response element transcription; actives raise or lower the signal
Method in brief: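 HepG2, transient MRTU, 24 h exposure; RNA→cDNA→PCR→FAM label→HpaI→CE fluorescence. Bidirectional fit, DMSO = baseline.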

[3] = target: Myc proto-oncogene protein (Homo sapiens) (UniProt P01106); assay: ATG_Myc_CIS: Attagene CIS-FACTORIAL HepG2 Assay for human Myelocytomatosis (Myc) Proto-Oncogene Transcription Factor (AID 2282990); settings: HepG2, Attagene cis-reporter transcription factor activity; actives raise or lower the signal
Method in brief: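 Cells of the HepG2 human liver line bear multiple cis-driven reporter transcription units. Reporter mRNA after 24 h exposure is reverse-transcribed, amplified, labelled and resolved by capillary electrophoresis, with gain- or loss-of-signal fitting relative to DMSO.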

[4] = ATG_NF_kB_CIS: Attagene CIS-FACTORIAL HepG2 Assay for human Nuclear Factor Kappa B (NF-kB) (AID 2282991); settings: HepG2 Attagene cis-factorial NF-kB reporter mRNA; actives raise or lower the signal
Method in brief: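 HepG2 cells transfected with cis-promoter-driven reporter units, so endogenous transcription factor activity is measured. Reporter mRNA quantified 24 h after dosing by RT-PCR and capillary electrophoresis, with bidirectional fitting against DMSO.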

[5] = ATG_NRF2_ARE_CIS: Attagene CIS-FACTORIAL HepG2 Assay for human Nuclear Factor Erythroid 2 Related Factor 2 (NFR2) response to Antioxidant Response Elements (ARE) (AID 2282992); settings: HepG2 Attagene ARE/NRF2 reporter, transcription factor activity; actives raise or lower the signal;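 as to AC50: reporter mRNA level measured by RT-PCR and capillary electrophoresis fluorescence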
Method in brief: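 Fluorescence intensity of reporter-specific cDNA fragments, separated by capillary electrophoresis, reflects mRNA induction in transfected HepG2 cells at 24 h. Activity is fitted bidirectionally, DMSO serving as baseline.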

[6] = target: Cellular tumor antigen p53 (Homo sapiens) (UniProt P04637); assay: ATG_p53_CIS: Attagene CIS-FACTORIAL HepG2 Assay for human p53 Transcription Factor (AID 2282994); settings: HepG2 p53 cis-element reporter, Attagene mRNA; actives raise or lower the signal
Method in brief: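 Transiently transfected HepG2 (multiple cis reporter transcription units); exposure 24 h; reporter RNA via RT-PCR, 6-FAM extension, 2 h HpaI digest at 37 C, CE detection; DMSO baseline.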

[7] = BSK_3C_TissueFactor: BioMAP Diversity Plus: 3C Assay for Tissue Factor Biomarker Activity (AID 2282997); settings: BioMAP 3C HUVEC, tissue factor biomarker readout; actives raise or lower the signal
Method in brief: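 In this endothelial system, HUVEC are treated for 24 h and Tissue Factor is assessed by ELISA, normalised to DMSO.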

[8] = BSK_3C_uPAR: BioMAP Diversity Plus: 3C Assay for Urokinase-type plasminogen activator receptor (uPAR) Biomarker Activity (AID 2282998); settings: BioMAP 3C HUVEC, uPAR biomarker ELISA; actives raise or lower the signal
Method in brief: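 Dose primary human umbilical vein endothelial cells, incubate 24 h, measure cell-surface uPAR by ELISA, then fit the signal in both directions against the DMSO negative control.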

[9] = BSK_3C_VCAM1: BioMAP Diversity Plus: 3C Assay for Vascular cell adhesion molecule 1 (VCAM1) Biomarker Activity (AID 2282999); settings: BioMAP 3C HUVEC, VCAM1 ELISA, cytokine-stimulated; actives raise or lower the signal
Method in brief: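 Activity fitted in both directions relative to DMSO, with ELISA measurement of the surface marker on primary HUVEC (3C) at 24 h post-treatment; parallel SRB staining (0.1% SRB, TCA-fixed, 560 nm) flagged overt cytotoxicity.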

[10] = ATG_Oct_MLP_CIS: Attagene CIS-FACTORIAL HepG2 Assay for human Octamer-Binding Transcription Factor (Oct) (AID 2282993); settings: HepG2 Attagene cis-factorial Oct reporter, mRNA; actives raise or lower the signal
Method in brief: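 Multiplexed cis-reporter assay in human liver HepG2 cells, 24 h incubation. Reporter RNA amplified and labelled, then resolved by capillary electrophoresis; DMSO serves as negative control and baseline.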

Nuclear respiratory factor 1 (Homo sapiens), sequence (Q16656 whole entry, looked up): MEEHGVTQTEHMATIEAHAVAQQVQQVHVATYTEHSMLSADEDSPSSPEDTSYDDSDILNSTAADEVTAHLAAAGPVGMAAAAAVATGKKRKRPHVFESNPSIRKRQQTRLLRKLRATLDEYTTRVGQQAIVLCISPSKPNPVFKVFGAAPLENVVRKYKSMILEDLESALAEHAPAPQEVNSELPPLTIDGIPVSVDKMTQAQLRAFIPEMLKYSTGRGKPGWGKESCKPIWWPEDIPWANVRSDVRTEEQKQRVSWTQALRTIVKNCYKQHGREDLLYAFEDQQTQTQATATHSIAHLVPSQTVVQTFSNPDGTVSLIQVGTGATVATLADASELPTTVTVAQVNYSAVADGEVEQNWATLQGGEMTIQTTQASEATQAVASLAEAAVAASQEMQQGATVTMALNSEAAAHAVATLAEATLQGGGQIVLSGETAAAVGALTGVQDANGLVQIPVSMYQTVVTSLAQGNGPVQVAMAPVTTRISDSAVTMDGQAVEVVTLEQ
Myc proto-oncogene protein (Homo sapiens), sequence (P01106 whole entry, looked up): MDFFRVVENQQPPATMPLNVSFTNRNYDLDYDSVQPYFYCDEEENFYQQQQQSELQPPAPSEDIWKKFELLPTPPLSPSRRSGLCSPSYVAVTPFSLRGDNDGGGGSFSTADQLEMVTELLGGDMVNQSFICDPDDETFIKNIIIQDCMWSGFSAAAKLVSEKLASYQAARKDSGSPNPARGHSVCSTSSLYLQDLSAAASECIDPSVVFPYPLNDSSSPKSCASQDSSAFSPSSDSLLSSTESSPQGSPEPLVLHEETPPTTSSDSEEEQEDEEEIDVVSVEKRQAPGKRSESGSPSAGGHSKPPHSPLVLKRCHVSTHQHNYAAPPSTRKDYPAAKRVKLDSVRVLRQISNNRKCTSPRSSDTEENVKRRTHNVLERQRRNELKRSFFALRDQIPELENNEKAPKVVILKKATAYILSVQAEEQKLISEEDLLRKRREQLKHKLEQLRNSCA
Cellular tumor antigen p53 (Homo sapiens), sequence (P04637 whole entry, looked up): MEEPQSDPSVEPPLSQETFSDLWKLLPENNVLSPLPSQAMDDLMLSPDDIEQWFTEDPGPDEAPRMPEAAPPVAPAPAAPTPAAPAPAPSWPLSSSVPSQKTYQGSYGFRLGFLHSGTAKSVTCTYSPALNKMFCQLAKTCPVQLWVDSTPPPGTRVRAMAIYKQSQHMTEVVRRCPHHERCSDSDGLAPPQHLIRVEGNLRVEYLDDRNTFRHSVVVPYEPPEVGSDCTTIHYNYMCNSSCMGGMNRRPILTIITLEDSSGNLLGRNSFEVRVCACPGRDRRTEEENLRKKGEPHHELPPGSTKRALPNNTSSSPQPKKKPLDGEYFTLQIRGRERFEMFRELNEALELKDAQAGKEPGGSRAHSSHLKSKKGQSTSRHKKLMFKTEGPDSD

For `O=C(O)C(F)(F)C(F)(F)C(F)F`, the outcome [1] was “inactive”, the outcome [2] was “inactive” and the outcome [3] was “inactive”. The outcome [4] was “inactive”, the outcome [5] was “inactive” and the outcome [6] was “inactive”. For the same molecule, the outcome [7] was “inactive”, the outcome [8] was “inactive” and the outcome [9] was “inactive”.

With `[Co]` the outcome [1] was “inactive”, the outcome [2] was “inactive” and the outcome [3] was “inactive”. The outcome [4] was “inactive”, the outcome [5] was “inactive” and the outcome [6] was “inactive”.

In the case of `CN(C)Cc1ccccc1O`, the outcome [1] is reported as “inactive”, the outcome [2] is reported as “inactive” and the outcome [3] is reported as “inactive”. The outcome [5] was “inactive” and the outcome [6] was “inactive”.

For `Cc1cccc(N(C)C)c1`, the outcome [1] was “inactive”, the outcome [2] was “inactive” and the outcome [3] was “inactive”. The outcome [4] was “inactive”, the outcome [5] was “inactive” and the outcome [6] was “inactive”.

In the case of `COC(=O)C1CCC(C(=O)OC)CC1` (stereo not given), the outcome [1] is reported as “inactive”, the outcome [3] is reported as “inactive” and the outcome [4] is reported as “inactive”. The AC50 [5] was 163 µM (active), the outcome [5] was “inactive” and the outcome [6] was “inactive”.

With `CCN(CC)c1ccc2c(C)cc(=O)oc2c1` the outcome [1] was “inactive”, the outcome [2] was “inactive” and the outcome [3] was “inactive”. For the same molecule, the outcome [4] was “inactive”, the AC50 [5] was 59.3 µM (active) and the outcome [6] was “inactive”. The AC50 [7] was 20 µM (active), the outcome [8] was “inactive” and the outcome [9] was “inactive”.

In the case of `OCC(F)(F)C(F)(F)C(F)(F)C(F)F`, the outcome [1] is reported as “inactive”, the outcome [2] is reported as “inactive” and the outcome [3] is reported as “inactive”. For the same molecule, the outcome [4] was “inactive”, the outcome [5] was “inactive” and the outcome [6] was “inactive”. The outcome [7] was “inactive”, the outcome [8] was “inactive” and the outcome [9] was “inactive”.

In the case of `C=C(C)C(=O)OCC(F)(F)C(F)(F)C(F)(F)C(F)(F)C(F)(F)C(F)(F)C(F)(F)F`, the outcome [1] is reported as “inactive”, the outcome [2] is reported as “inactive” and the outcome [3] is reported as “inactive”. The outcome [4] was “inactive”, the outcome [5] was “inactive” and the outcome [6] was “inactive”. The outcome [7] was “inactive”, the outcome [8] was “inactive” and the outcome [9] was “inactive”.

With `C#C[C@]1(O)CC[C@H]2[C@@H]3CCc4cc(OC)ccc4[C@H]3CC[C@@]21C` the outcome [1] was “inactive”, the outcome [2] was “inactive” and the outcome [3] was “inactive”. For the same molecule, the outcome [4] was “inactive”, the AC50 [5] was 18 µM (active) and the outcome [6] was “inactive”. The outcome [7] was “inactive”, the outcome [8] was “inactive” and the outcome [9] was “inactive”.

With `CCCCOc1ccc(N)cc1` the outcome [1] was “inactive”, the outcome [2] was “inactive” and the outcome [3] was “inactive”. For the same molecule, the outcome [4] was “inactive”, the outcome [5] was “inactive” and the outcome [6] was “inactive”.

With `CCCCCCOC(=O)c1ccccc1O` the outcome [1] was “inactive”, the outcome [2] was “inactive” and the outcome [3] was “inactive”. The outcome [4] was “inactive”, the outcome [5] was “inactive” and the outcome [6] was “inactive”. The AC50 [7] was 48 µM (active) and 38.5 µM (active), the AC50 [8] was 24.5 µM (active) and 41.1 µM (active) and the AC50 [9] was 38.1 µM (active) and 37.2 µM (active).

In the case of `CCC(=O)OCCc1ccccc1`, the outcome [1] is reported as “inactive”, the outcome [2] is reported as “inactive” and the outcome [3] is reported as “inactive”. For the same molecule, the outcome [4] was “inactive”, the outcome [5] was “inactive” and the outcome [6] was “inactive”.

In the case of `C1COCCN1`, the outcome [1] is reported as “inactive”, the outcome [2] is reported as “inactive” and the outcome [3] is reported as “inactive”. For the same molecule, the outcome [5] was “inactive”, the outcome [10] was “inactive” and the outcome [6] was “inactive”.
